Source: PubChem BioAssay (Tox21)
Inconclusive results are not listed. A call without a number means that no potency is given here. Values without a mark were called inactive. Calls of active or inactive are those of the source. The call rests on the fitted dose curve; in most records, active means well fitted curve in the direction sought with a large enough effect in the repeat runs; inconclusive means weak or mixed curves; inactive means no such curve, though single readings can be large; an effect the other way counts as inactive or inconclusive.

Assay: qHTS RealTime-Glo MT Cell Viability Assay in HepG2 cells - 40 hour (AID 1224870); further: nearly all actives have a fitted effect of over 50% in size
Details: RealTime-Glo luminescence; series mostly up to 76.8 µM
Outline: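 HepG2 cells (600/well) mixed with RealTime-Glo MT reagent, settled 5 h at 37 C/5% CO2 before compound addition. Nonlytic NanoLuc luminescence from viable-cell prosubstrate reduction read repeatedly during 40 h treatment at 37 C.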

Row | SMILES | activity change, negative = cytotoxic | Potency
1 | C[C@@H]1CN(c2c(F)c(N)c3c(=O)c(C(=O)O)cn(C4CC4)c3c2F)C[C@H](C)N1 | -0.442% [at 15.8 µM] | 
2 | C=CCCC=C |  | inactive
3 | CN1C(=O)CC(c2ccccc2)C1=O (centres undefined) |  | inactive
4 | O=C(O)c1cccc(Cl)c1Cl |  | inactive
5 | OCC(CBr)(CBr)CBr |  | inactive
6 | CCC(=O)c1ccc2c(c1)N(CCCN(C)C)c1ccccc1S2 |  | inactive
7 | CN(C)C(=O)NC1(c2ccccc2)CCN(CCC[C@]2(c3ccc(Cl)c(Cl)c3)CCCN(C(=O)c3ccccc3)C2)CC1 | -4.9% [at 15.8 µM] | 
8 | Oc1ccccc1F |  | inactive
9 | C/C(=N\O)[C@@H](C)NCC(C)(C)CN[C@H](C)/C(C)=N/O |  | inactive
10 | Cc1ncc(CO)c(CN)c1O |  | inactive
11 | Cc1nc(N)nc(N)c1-c1ccc(Cl)c(Cl)c1 |  | inactive
12 | CCOc1ccc(OCC)c(Cl)c1 |  | inactive
13 | CC1(O)CSC(C)(O)CS1 (centres undefined) |  | inactive
14 | CCN(CC)CCOc1ccc(Cc2ccccc2)cc1 |  | inactive
15 | CN1CCN(N)CC1 |  | inactive
16 | O=S(=O)(O)C(F)(F)F |  | inactive

Row | SMILES | activity change, negative = cytotoxic | Potency
17 | COC(=O)C(C)O (centres undefined) |  | inactive
18 | CCOc1ccc(NS(=O)(=O)c2ccc(N)cc2)nn1 |  | inactive
19 | Cc1ccc(C(C)C)cc1O |  | inactive
20 | CCCCCCn1c(=O)c2c(ncn2C)n(C)c1=O |  | inactive
21 | CCC(=O)Nc1ccc(O)cc1 |  | inactive
22 | CC(CNC1CCCCC1)OC(=O)c1ccccc1 (centres undefined) |  | inactive
23 | CN1CCN(c2c(F)cc3c(=O)c(C(=O)O)cn(CCF)c3c2F)CC1 |  | inactive
24 | O=CCCc1ccccc1 |  | inactive
25 | CCCc1c2oc(C(=O)O)cc(=O)c2cc2c(=O)cc(C(=O)O)n(CC)c12 |  | inactive
26 | C=CCCCCCCCCO |  | inactive
27 | CCCCCCCCCC#N |  | inactive
28 | Clc1cccc(-c2cc(Cl)cc(Cl)c2)c1 |  | inactive
29 | CCCCNc1cc(C(=O)O)cc(S(N)(=O)=O)c1Oc1ccccc1 |  | inactive
30 | FC(F)(F)C(Cl)(Cl)Cl |  | inactive
31 | NC(=O)Cc1cccc(C(=O)c2ccccc2)c1N |  | inactive

Assay: A CellTox Green Cytotoxicity Assay to monitor cytotoxicity in HEK293 cells - 40 hour (AID 1224871); further: nearly all actives have a fitted effect of over 45% in size; further: potency means the concentration at half of the fitted maximal effect
Details: CellTox Green fluorescence; series mostly up to 76.8 µM
Outline: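 Seeding of HEK293 cells together with cytotoxicity dye preceded a 5 h incubation at 37 C/5% CO2. Test compounds in DMSO were then added and fluorescence monitored across 40 h.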

Row | SMILES | cytotoxicity increase | Potency
32 | C[C@@H]1CN(c2c(F)c(N)c3c(=O)c(C(=O)O)cn(C4CC4)c3c2F)C[C@H](C)N1 | 6.32% [at 15.8 µM] | 
33 | COc1nc(C)nc(NC(=O)NS(=O)(=O)c2ccccc2OCCCl)n1 |  | inactive
34 | Cc1ccsc1C(=CCCN1CCC[C@@H](C(=O)O)C1)c1sccc1C |  | inactive
35 | C=CCCC=C |  | inactive
36 | CN1C(=O)CC(c2ccccc2)C1=O (centres undefined) |  | inactive
37 | O=C(O)c1cccc(Cl)c1Cl |  | inactive
38 | OCC(CBr)(CBr)CBr |  | inactive
39 | CC(C)(C)c1ccc(OC(=O)c2ccccc2O)cc1 |  | inactive
40 | CN(C)C(=O)NC1(c2ccccc2)CCN(CCC[C@]2(c3ccc(Cl)c(Cl)c3)CCCN(C(=O)c3ccccc3)C2)CC1 | 31% [at 15.8 µM] | 
41 | Oc1ccccc1F |  | inactive
42 | CC(C)(C)C1CCCCC1=O (centres undefined) |  | inactive
43 | C/C(=N\O)[C@@H](C)NCC(C)(C)CN[C@H](C)/C(C)=N/O |  | inactive
44 | Cc1ncc(CO)c(CN)c1O |  | inactive
45 | Cc1nc(N)nc(N)c1-c1ccc(Cl)c(Cl)c1 |  | inactive
46 | CC1(O)CSC(C)(O)CS1 (centres undefined) |  | inactive
47 | CCN(CC)CCOc1ccc(Cc2ccccc2)cc1 |  | inactive
48 | CN1CCN(N)CC1 |  | inactive

Row | SMILES | cytotoxicity increase | Potency
49 | O=S(=O)(O)C(F)(F)F |  | inactive
50 | COC(=O)C(C)O (centres undefined) |  | inactive
51 | CCOc1ccc(NS(=O)(=O)c2ccc(N)cc2)nn1 |  | inactive
52 | CCCCCCn1c(=O)c2c(ncn2C)n(C)c1=O |  | inactive
53 | CCC(=O)Nc1ccc(O)cc1 |  | inactive
54 | CC(CNC1CCCCC1)OC(=O)c1ccccc1 (centres undefined) |  | inactive
55 | O=CCCc1ccccc1 |  | inactive
56 | CCCCCCCCCC#N |  | inactive
57 | Clc1cccc(-c2cc(Cl)cc(Cl)c2)c1 |  | 37.5 µM (active)
58 | CCCCNc1cc(C(=O)O)cc(S(N)(=O)=O)c1Oc1ccccc1 |  | inactive
59 | O=Cc1ccc(O)c(O)c1O |  | inactive
60 | CC/C=C\CCOC(=O)C(C)C |  | inactive
61 | FC(F)(F)C(Cl)(Cl)Cl |  | inactive
62 | NC(=O)Cc1cccc(C(=O)c2ccccc2)c1N |  | inactive
63 | O=C1CCCCC1C1CCCCC1 (centres undefined) |  | inactive
64 | CN1CCN(C2=Nc3cc(F)ccc3Cc3ccccc32)CC1 |  | inactive
